# Assay results as given in PubChem BioAssay.
# “And” between values parts separate entries of the source, which are not always exact repeats. Identical values can stand only once. For some of these results: Entries with a potency or affinity are not part of this list. The source made the active and inactive calls.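 Rule for the calls, unless noted: active = thallium flux through the channel raised or lowered by more than 3 SD from vehicle-only wells, actives on both sides; inactive = the rest.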
# What was measured:
# [1] = polyglutamine-triggered caspase-3 activation inhibitors, cell-based (AID 1583); conditions: polyglutamine-induced caspase-3 activation, cell assay; stronger effect = higher value;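 tested at 10 µM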
# [2] = suppressors of polyQ aggregation in yeast, 75Q-TubU reporter (AID 1593); conditions: Yeast 75Q polyglutamine aggregation reporter
# [3] = rescue of polyQ-huntingtin neuronal dysfunction in worms, whole organism, C. elegans mechanosensory neurons, N-terminal huntingtin (AID 1599); conditions: touch response, stronger effect = higher value
# [4] = inhibitors of mitochondrial cytochrome c release, biochemical, purified mitochondria (AID 1603); conditions: stronger effect = lower value;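 note: mouse liver mitochondria challenged with calcium chloride; signal normalized to the plate average as 100%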
# [5] = inhibitors of polyQ protein aggregation (AID 1604); conditions: polyglutamine-induced protein aggregation inhibition assay; stronger effect = higher value; tested at 2.5 µM
# [6] = enhancers of glutamate uptake in motor neurons, MN-1 cell line (AID 1612); conditions: MN-1 motor neuron cells, stronger effect = higher value;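 note: tested at 1 µM final; 0% = mean of DMSO vehicle wells on each plate; positive means more glutamate uptake than control and negative means less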
# [7] = suppressors of polyglutamine aggregation in yeast, 75Q-TubH (AID 1616); conditions: S. cerevisiae 75Q-TubH polyglutamine aggregation suppression; stronger effect = higher value
# [8] = hESC survival regulators, cell-based (AID 493140; call rule not given here;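 note: cells exposed to compounds for four days before counting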); conditions: human embryonic stem cell survival screen; stronger effect = higher value
# [9] = test system: Hepatitis C virus NS3 helicase; assay: HCV NS3 helicase inhibitors, primary screen, biochemical, fluorescence polarization, LOPAC1280 library (AID 687035; in the data active = inhibition above about 37%); conditions: Purified HCV NS3 helicase, Cy5-dT15 ssDNA binding fluorescence polarization; stronger effect = higher value; concentration not given here
# [10] = Cy5 fluorescence interference with SSB-bound oligo, artefact control for HCV NS3 helicase inhibitor project, biochemical, NIH Clinical Collection, E. coli SSB (AID 743268; call rule not given here)
# [11] = modulation of C. elegans fzo-1 (AID 1259413; call rule not given here;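 note: fzo-1 mutant C. elegans worms in liquid wells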); conditions: C. elegans fzo-1 modulator screen, mean read-out; stronger effect = higher value
# [12] = viability rescue of complex I mutant cybrids, primary screen, cell-based, galactose medium, ATP luminescence (AID 1645843;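 active = z-score of at least 1.8 in each of two replicates, scored against plate mean and spread of sample wells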;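 note: positive z means more ATP and so rescue of galactose-driven cybrid death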); conditions: complex I mutant cybrid cells, 72 h, stronger effect = higher value
# [13] = test system: R275C; assay: modulators of BK channel variants, profiling panel, selectivity assay, cell-based, U2OS BacMam, thallium flux, beta subunits (AID 1259406); conditions: at 30 µM;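 note: initial slope of Thallos dye fluorescence rise after thallium is added; log ratio against the mean of 0.3% DMSO vehicle wells on the same plate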
# [14] = test system: R275C/beta1; assay: as above; conditions: at 30 µM
# [15] = test system: R275C/beta2Delta; assay: as above; conditions: at 30 µM
# [16] = liver-stage malaria parasite growth inhibition, primary screen, cell-based, HepG2, luciferase luminescence, HepG2 viability (AID 624349; in the data active = parasite load remaining mostly below about 12%, no sharp cut-off; inactive = mostly above about 10%;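 note: 100% = mean of DMSO negative control wells on the same plate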); conditions: P. berghei liver stage in HepG2, luciferase luminescence, concentration not given here; parasite load remaining: stronger effect = lower value; viability: measured here: HepG2 viability without parasites
# [17] = test system: F380Y/beta1; assay: modulators of BK channel variants, profiling panel, selectivity assay, cell-based, U2OS BacMam, thallium flux, beta subunits (AID 1259406); conditions: at 30 µM;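 note: initial slope of Thallos dye fluorescence rise after thallium is added; log ratio against the mean of 0.3% DMSO vehicle wells on the same plate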
# [18] = test system: F380Y/beta4; assay: as above; conditions: at 30 µM
# [19] = test system: R275C/beta4; assay: as above; conditions: at 30 µM
# [20] = test system: R275C/Slo1WT/beta2; assay: as above; conditions: at 30 µM
smiles,measurement,setting,value
CN(C)CCOC(c1ccccc1)c1ccccc1,inhibition,[1],15.6%
same,score,[2],1.18
same,rescue above control,[3],-3.14
same,cytochrome c release ratio,[4],1.11
same,inhibition of aggregation,[5],85.2%
same,glutamate uptake change,[6],8.03%
same,aggregation suppression score,[7],1.07
same,survival,[8],14 (inactive)
same,inhibition,[9],-1% (inactive)
same,fluorescence ratio,[10],1.02 (inactive)
same,mean signal,[11],216 (inactive)
same,z-score,[12],-0.255 (inactive) and 0.81 (inactive) and 0.09 (inactive)
same,log fold change Tl+ flux,[13],0.00435 (inactive)
same,log fold change Tl+ flux,[14],0.00179 (inactive)
same,log fold change Tl+ flux,[15],0.0139 (inactive)
O=c1n(CCCN2CCN(c3cccc(Cl)c3)CC2)nc2ccccn12,inhibition,[1],17.6%
same,score,[2],1.36
same,rescue above control,[3],8.41
same,cytochrome c release ratio,[4],1.04
same,inhibition of aggregation,[5],-2.89%
same,glutamate uptake change,[6],4.27%
same,aggregation suppression score,[7],1.27
same,survival,[8],27.2 (inactive)
same,inhibition,[9],0% (inactive)
same,fluorescence ratio,[10],1.01 (inactive)
same,mean signal,[11],242 (inactive)
same,z-score,[12],-0.33 (inactive) and 0.63 (inactive)
same,log fold change Tl+ flux,[13],0.0186 (inactive)
same,log fold change Tl+ flux,[14],0.025 (inactive)
same,log fold change Tl+ flux,[15],0.0634 (inactive)
CNCCCC12CCC(c3ccccc31)c1ccccc12,inhibition,[1],-14.8%
same,score,[2],1.5
same,rescue above control,[3],28.8
same,cytochrome c release ratio,[4],1.86
same,inhibition of aggregation,[5],26.4%
same,glutamate uptake change,[6],22.4%
same,aggregation suppression score,[7],1.14
same,survival,[8],0.833 (inactive)
same,inhibition,[9],-6% (inactive)
same,fluorescence ratio,[10],0.97 (inactive)
same,mean signal,[11],255 (inactive)
same,log fold change Tl+ flux,[13],0.0254 (inactive)
same,log fold change Tl+ flux,[14],0.285 (active)
same,log fold change Tl+ flux,[15],0.217 (active)
CC1(C)O[C@@H]2C[C@H]3[C@@H]4C[C@H](F)C5=CC(=O)C=C[C@]5(C)[C@H]4[C@@H](O)C[C@]3(C)[C@]2(C(=O)CO)O1,survival,[8],3 (inactive)
same,parasite load remaining,[16],33.4% (inactive) and 143% (inactive)
same,viability,[16],88.6% and 103%
same,fluorescence ratio,[10],1.07 (inactive)
same,z-score,[12],-1.48 (inactive)
same,log fold change Tl+ flux,[17],0.017 (inactive)
same,log fold change Tl+ flux,[18],-0.0612 (inactive)
same,log fold change Tl+ flux,[13],0.00271 (inactive)
same,log fold change Tl+ flux,[14],-0.0113 (inactive)
same,log fold change Tl+ flux,[15],-0.0208 (inactive)
same,log fold change Tl+ flux,[19],0.0291 (inactive)
same,log fold change Tl+ flux,[20],0.0322 (inactive)
O=C1N=C(O)CN1/N=C/c1ccc(-c2ccc([N+](=O)[O-])cc2)o1,inhibition,[1],24%
same,score,[2],1.7
same,rescue above control,[3],-1.39
same,cytochrome c release ratio,[4],0.66
same,inhibition of aggregation,[5],71.6%
same,glutamate uptake change,[6],-2.24%
same,aggregation suppression score,[7],1.1
same,survival,[8],28.9 (inactive)
same,parasite load remaining,[16],21.2% (inactive) and 82.2% (inactive) and 9.57% (inactive)
same,viability,[16],47.1% and 91.4% and 102%
same,mean signal,[11],232 (inactive)
same,z-score,[12],-0.315 (inactive) and -0.365 (inactive)
CC1(C)O[C@@H]2C[C@H]3[C@@H]4CCC5=CC(=O)C=C[C@]5(C)[C@@]4(F)[C@@H](O)C[C@]3(C)[C@]2(C(=O)CO)O1,parasite load remaining,[16],89.9% (inactive)
same,viability,[16],87.8%
same,fluorescence ratio,[10],0.99 (inactive)
same,z-score,[12],0.21 (inactive)
same,log fold change Tl+ flux,[17],0.0642 (inactive)
same,log fold change Tl+ flux,[18],0.0499 (inactive)
same,log fold change Tl+ flux,[13],-0.0106 (inactive)
same,log fold change Tl+ flux,[14],0.0867 (inactive)
same,log fold change Tl+ flux,[15],0.0611 (inactive)
same,log fold change Tl+ flux,[19],-0.0125 (inactive)
same,log fold change Tl+ flux,[20],-0.102 (inactive)
CCN(CC)C(=S)SSC(=S)N(CC)CC,survival,[8],16.9 (inactive)
same,inhibition,[9],-3% (inactive)
same,fluorescence ratio,[10],0.98 (inactive)
same,mean signal,[11],249 (inactive)
same,z-score,[12],-1.35 (inactive) and -1.44 (inactive) and -2.44 (inactive)
same,log fold change Tl+ flux,[13],0.00507 (inactive)
same,log fold change Tl+ flux,[14],0.145 (active)
same,log fold change Tl+ flux,[15],0.0247 (inactive)
OCCN(CCO)c1nc(N2CCCCC2)c2nc(N(CCO)CCO)nc(N3CCCCC3)c2n1,inhibition,[1],-102%
same,score,[2],1.27
same,rescue above control,[3],18.2
same,cytochrome c release ratio,[4],1.1
same,inhibition of aggregation,[5],79.2%
same,glutamate uptake change,[6],32%
same,aggregation suppression score,[7],1.33
same,survival,[8],34.4 (inactive)
same,inhibition,[9],-2% (inactive)
same,fluorescence ratio,[10],0.96 (inactive)
same,mean signal,[11],298 (inactive)
COc1cc2nc(N3CCN(C(=O)c4ccco4)CC3)nc(N)c2cc1OC,inhibition,[1],16.5%
same,score,[2],1.21
same,rescue above control,[3],-0.41
same,cytochrome c release ratio,[4],1.07
same,inhibition of aggregation,[5],70.4%
same,glutamate uptake change,[6],-22.2%
same,aggregation suppression score,[7],1.01
same,survival,[8],0.667 (inactive)
same,inhibition,[9],-1% (inactive)
same,mean signal,[11],236 (inactive)
same,log fold change Tl+ flux,[13],-0.0502 (inactive)
same,log fold change Tl+ flux,[14],-0.0587 (inactive)
same,log fold change Tl+ flux,[15],-0.0145 (inactive)
CNC(=O)Oc1ccc2c(c1)[C@]1(C)CCN(C)[C@@H]1N2C,inhibition,[1],8.95%
same,score,[2],1.22
same,rescue above control,[3],1.05
same,cytochrome c release ratio,[4],1.08
same,inhibition of aggregation,[5],39.4%
same,glutamate uptake change,[6],-18.2%
same,aggregation suppression score,[7],1.03
same,survival,[8],7.25 (inactive)
same,inhibition,[9],-2% (inactive)
same,z-score,[12],-0.835 (inactive) and -0.865 (inactive)
CC(=O)OCC(=O)[C@@]12OC(C)(C)O[C@@H]1C[C@H]1[C@@H]3C[C@H](F)C4=CC(=O)C=C[C@]4(C)[C@@]3(F)[C@@H](O)C[C@@]12C,survival,[8],3.25 (inactive)
same,parasite load remaining,[16],84.8% (inactive) and 108% (inactive)
same,viability,[16],105% and 96.2%
same,fluorescence ratio,[10],1.05 (inactive)
same,z-score,[12],0.355 (inactive)
same,log fold change Tl+ flux,[17],0.0412 (inactive)
same,log fold change Tl+ flux,[18],0.048 (inactive)
same,log fold change Tl+ flux,[13],-0.038 (inactive)
same,log fold change Tl+ flux,[14],-0.00722 (inactive)
same,log fold change Tl+ flux,[15],-0.0403 (inactive)
same,log fold change Tl+ flux,[19],0.0407 (inactive)
same,log fold change Tl+ flux,[20],0.0498 (inactive)
